Laboratory results: the supplement of paper PMC10477191
± gives the standard deviation of the averaged measurements.

Tested on: Drosophila ezoana antennal basiconic sensillum ab8
Assay: odor-evoked OSN spike response (post minus pre-stimulus); higher = stronger neuronal excitation
Details: odor dilution: 10^-4
Protocol: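 Single sensillum recordings from antennal basiconic sensilla of D. ezoana. A 500 ms pulse of odorant (10^-4 in mineral oil or DMSO) was delivered; the response is the change in action potential frequency between the 1 s pre- and post-stimulus windows (spikes/s).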

SMILES	odor-evoked OSN spike response [spikes/s]
CC(C)=O [acetone]	66.9 ± 31
